Structures can show the parent of a compound that is named as a salt.
Test system: Saccharomyces cerevisiae
Experiment: fraction of cells in G1 phase (DNA content, flow cytometry); higher = more cells with unreplicated DNA (G1 delay)
Details: temperature: 30 C; YPD; BY4741 PDR5+ SNQ2+; drug added to: actively dividing cells; 4.33 h
Method: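 S. cerevisiae cultures in YPD at 30°C were treated with each drug of the Enzo FDA-approved library at 20 µg/ml (final µM given per drug). Cells were fixed after 6–7 h (S1) or 6 h (S2), or after 4.33 h for BY4741 (S3), then stained with SYTOX Green. %G1 is the Dean-Jett-Fox G1 peak area divided by the G1+G2/M peak areas, written as a fraction and averaged over at least two independent experiments. DMSO reference: mean ~0.49; >0.60 is called High G1 and <0.3876 Low G1. Scale: lower means mitotic delay.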

Going from `CC[C@H](C)C(=O)O[C@H]1C[C@@H](C)C=C2C=C[C@H](C)[C@H](CC[C@@H]3C[C@@H](O)CC(=O)O3)[C@H]21` [Lovastatin] (49.4375 µM) to `CC(=O)[C@H]1CC[C@H]2[C@@H]3CCC4=CC(=O)CC[C@]4(C)[C@H]3CC[C@]12C` [Progesterone] (63.5987 µM), the “fraction of cells in G1 phase” value rises from 0.402 to 0.501.

Compared with `COc1c(N2C[C@@H]3CCCN[C@@H]3C2)c(F)cc2c(=O)c(C(=O)O)cn(C3CC3)c12` [Moxifloxacin HCl] (45.6725 µM), `CC(=O)N1CCN(c2ccc(OCC3COC(Cn4ccnc4)(c4ccc(Cl)cc4Cl)O3)cc2)CC1` (configuration not stated) [Ketoconazole] (37.6334 µM) is higher in “fraction of cells in G1 phase” value: 0.402 for the first, 0.507 for the second.

Compared with `CCC(C)n1ncn(-c2ccc(N3CCN(c4ccc(OCC5COC(Cn6cncn6)(c6ccc(Cl)cc6Cl)O5)cc4)CC3)cc2)c1=O` (configuration not stated) [Itraconazole] (28.3427 µM), `O=C(CCCN1CCC(O)(c2ccc(Cl)cc2)CC1)c1ccc(F)cc1` [Haloperidol HCl] (53.2093 µM) is lower in “fraction of cells in G1 phase” value: 0.493 for the first, 0.462 for the second.

Same assay, conditions: temperature: 30 C; YPD; JTY2953 pdr5 snq2 (sensitized); drug added to: actively dividing cells; 6 h

Going from `CC[C@H](C)C(=O)O[C@H]1C[C@@H](C)C=C2C=C[C@H](C)[C@H](CC[C@@H]3C[C@@H](O)CC(=O)O3)[C@H]21` [Lovastatin] (49.4375 µM) to `CC(=O)[C@H]1CC[C@H]2[C@@H]3CCC4=CC(=O)CC[C@]4(C)[C@H]3CC[C@]12C` [Progesterone] (63.5987 µM), the “fraction of cells in G1 phase” value falls from 0.698 to 0.693.

First: CCC(C)n1ncn(-c2ccc(N3CCN(c4ccc(OCC5COC(Cn6cncn6)(c6ccc(Cl)cc6Cl)O5)cc4)CC3)cc2)c1=O (configuration not stated) [Itraconazole] (28.3427 µM)
Second: CC(=O)N1CCN(c2ccc(OCC3COC(Cn4ccnc4)(c4ccc(Cl)cc4Cl)O3)cc2)CC1 (configuration not stated) [Ketoconazole] (37.6334 µM)
The “fraction of cells in G1 phase” value of the first is lower: 0.751 for the first, 0.84 for the second.

First: CC/C(=C(\c1ccccc1)c1ccc(OCCN(C)C)cc1)c1ccccc1 [Tamoxifen citrate] (53.8319 µM)
Second: CC[C@H](c1ccc(O)cc1)[C@@H](CC)c1ccc(O)cc1 [Hexestrol] (73.9714 µM)
The “fraction of cells in G1 phase” value of the first is lower: 0.385 for the first, 0.481 for the second.

Going from `CN1CCN(CCCN2c3ccccc3Sc3ccc(C(F)(F)F)cc32)CC1` [Trifluoperazine 2HCl] (41.632 µM) to `O=C(CCCN1CCC(O)(c2ccc(Cl)cc2)CC1)c1ccc(F)cc1` [Haloperidol HCl] (53.2093 µM), the “fraction of cells in G1 phase” value rises from 0.295 to 0.762.

Same assay, conditions: temperature: 30 C; YPD; JTY2953 pdr5 snq2 (sensitized); drug added to: cultures diluted from stationary phase; 6-7 h

Compared with `C[C@]12CC[C@@H]3c4ccc(O)cc4CC[C@H]3[C@@H]1C[C@@H](O)[C@@H]2O` [Estriol] (69.3505 µM), `COC(=O)[C@@H]1[C@H]2C[C@H]3c4[nH]c5ccccc5c4CCN3C[C@@H]2CC[C@@H]1O` [Yohimbine HCl] (51.164 µM) is lower in “fraction of cells in G1 phase” value: 0.535 for the first, 0.524 for the second.

First: CC[C@H](C)C(=O)O[C@H]1C[C@@H](C)C=C2C=C[C@H](C)[C@H](CC[C@@H]3C[C@@H](O)CC(=O)O3)[C@H]21 [Lovastatin] (49.4375 µM)
Second: CCC(=O)O[C@@H](O[P@](=O)(CCCCc1ccccc1)CC(=O)N1C[C@H](C2CCCCC2)C[C@H]1C(=O)O)C(C)C [Fosinopril] (35.4813 µM)
The “fraction of cells in G1 phase” value of the first is higher: 0.747 for the first, 0.501 for the second.

Compared with `CN(C(=O)CCCOc1ccc2[nH]c(=O)ccc2c1)C1CCCCC1` [Cilostamide] (58.4041 µM), `O=C(CCCN1CCC(O)(c2ccc(Cl)cc2)CC1)c1ccc(F)cc1` [Haloperidol HCl] (53.2093 µM) is higher in “fraction of cells in G1 phase” value: 0.499 for the first, 0.617 for the second.

Compared with `CN(C)C(=O)C(CCN1CCC(O)(c2ccc(Cl)cc2)CC1)(c1ccccc1)c1ccccc1` [Loperamide] (38.9864 µM), `CC/C(=C(\c1ccccc1)c1ccc(OCCN(C)C)cc1)c1ccccc1` [Tamoxifen citrate] (53.8319 µM) is higher in “fraction of cells in G1 phase” value: 0.512 for the first, 0.896 for the second.

Going from `COc1c(N2C[C@@H]3CCCN[C@@H]3C2)c(F)cc2c(=O)c(C(=O)O)cn(C3CC3)c12` [Moxifloxacin HCl] (45.6725 µM) to `COc1cc2nc(N3CCN(C(=O)c4ccco4)CC3)nc(N)c2cc1OC` [Prazosin HCl] (47.6417 µM), the “fraction of cells in G1 phase” value rises from 0.212 to 0.487.

First: N=C(N)NC(=O)Cc1c(Cl)cccc1Cl [Guanfacine HCl] (70.7818 µM)
Second: Nc1ccc(O)c(C(=O)O)c1 [5-aminosalicylic acid] (130.601 µM)
The “fraction of cells in G1 phase” value of the first is higher: 0.495 for the first, 0.48 for the second.

Compared with `Cc1ccc(NC(=O)c2ccc(CN3CCN(C)CC3)cc2)cc1Nc1nccc(-c2cccnc2)n1` [Imatinib] (40.5173 µM), `CCC(C)n1ncn(-c2ccc(N3CCN(c4ccc(OCC5COC(Cn6cncn6)(c6ccc(Cl)cc6Cl)O5)cc4)CC3)cc2)c1=O` (configuration not stated) [Itraconazole] (28.3427 µM) is higher in “fraction of cells in G1 phase” value: 0.52 for the first, 0.667 for the second.

Going from `CC(=O)[C@H]1CC[C@H]2[C@@H]3CCC4=CC(=O)CC[C@]4(C)[C@H]3CC[C@]12C` [Progesterone] (63.5987 µM) to `CC(=O)[C@@]1(O)CC[C@H]2[C@@H]3CCC4=CC(=O)CC[C@]4(C)[C@H]3CC[C@@]21C` [17- hydroxyprogesterone] (60.5196 µM), the “fraction of cells in G1 phase” value falls from 0.607 to 0.515.

Compared with `CO[C@@H]1[C@@H](OC(N)=O)[C@@H](O)[C@H](Oc2ccc3c(O)c(NC(=O)c4ccc(O)c(CC=C(C)C)c4)c(=O)oc3c2C)OC1(C)C` [Novobiocin Na] (32.6456 µM), `CC(=O)O[C@H]1C(=O)[C@@]2(C)[C@H]([C@H](OC(=O)c3ccccc3)[C@]3(O)C[C@H](OC(=O)[C@H](O)[C@@H](NC(=O)c4ccccc4)c4ccccc4)C(C)=C1C3(C)C)[C@]1(OC(C)=O)CO[C@@H]1C[C@@H]2O` [Taxol] (23.4212 µM) is lower in “fraction of cells in G1 phase” value: 0.513 for the first, 0.481 for the second.

Compared with `CN(C)/N=N/c1[nH]cnc1C(N)=O` [Dacarbazine] (109.778 µM), `CCCc1cc(C(N)=S)ccn1` [Prothionamide] (110.943 µM) is higher in “fraction of cells in G1 phase” value: 0.47 for the first, 0.482 for the second.

First: CC(=O)N1CCN(c2ccc(OCC3COC(Cn4ccnc4)(c4ccc(Cl)cc4Cl)O3)cc2)CC1 (configuration not stated) [Ketoconazole] (37.6334 µM)
Second: CN1CCN(CCCN2c3ccccc3Sc3ccc(C(F)(F)F)cc32)CC1 [Trifluoperazine 2HCl] (41.632 µM)
The “fraction of cells in G1 phase” value of the first is lower: 0.747 for the first, 0.873 for the second.

First: Cc1ccc(N(CC2=NCCN2)c2cccc(O)c2)cc1 [PhentolamineHCl] (62.9327 µM)
Second: COc1ccc(CN(CCN(C)C)c2ccccn2)cc1 [Mepyramine maleate] (70.079 µM)
The “fraction of cells in G1 phase” value of the first is higher: 0.505 for the first, 0.495 for the second.

Going from `CCC(NC(C)C)C(O)c1ccc(O)c2[nH]c(=O)ccc12` (configuration not stated) [Procaterol hcl] (68.8787 µM) to `CC[C@H](c1ccc(O)cc1)[C@@H](CC)c1ccc(O)cc1` [Hexestrol] (73.9714 µM), the “fraction of cells in G1 phase” value rises from 0.526 to 0.895.

First: COc1ccc(C[C@H](N)C(=O)N[C@H]2[C@@H](O)[C@H](n3cnc4c(N(C)C)ncnc43)O[C@@H]2CO)cc1 [Puromycin 2HCl] (36.7377 µM)
Second: CCOC(=O)c1ncn2c1CN(C)C(=O)c1cc(F)ccc1-2 [Flumazenil] (65.9423 µM)
The “fraction of cells in G1 phase” value of the first is lower: 0.5 for the first, 0.507 for the second.

Reference: the supplement of paper PMC3342239
